# Assays:
# Experiment in all cases: thermal shift delta Tm vs DMSO control; higher = stronger stabilization (binding)
# Conditions in all cases: 12.5 µM; protein concentration 2 µM
# [1] = tested on: LOC_OS02G45750-cb003
# Procedure, shortened: (§1)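 Thermal shift values come from differential scanning fluorimetry on purified rice kinase domains made in E. coli, with melting temperatures obtained from Boltzmann fits. Samples of 19.5 μl held 2 μM kinase, 100 mM potassium phosphate pH 7.5, 150 mM NaCl, 10% glycerol, 5 × SYPRO Orange and compound in DMSO, and were heated from 25°C to 95°C at 0.05°C/s. Each shift is a triplicate mean relative to the DMSO-only protein sample.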
# [2] = tested on: LOC_OS02G54510-cb004
# Procedure, shortened: as §1
# [3] = tested on: LOC_OS03G04050-cb001
# Procedure, shortened: as §1
# [4] = tested on: LOC_OS03G12390-cb001
# Procedure, shortened: as §1
# [5] = tested on: LOC_OS03G27990-cb004
# Procedure, shortened: as §1
# [6] = tested on: LOC_OS03G50450-cb001
# Procedure, shortened: as §1
# [7] = tested on: LOC_OS03G50810-cb003
# Procedure, shortened: as §1
# [8] = tested on: LOC_OS04G35114-cb001
# Procedure, shortened: as §1
# [9] = tested on: T1, LOC_OS04G38480-cb003
# T1 sequence (whole entry): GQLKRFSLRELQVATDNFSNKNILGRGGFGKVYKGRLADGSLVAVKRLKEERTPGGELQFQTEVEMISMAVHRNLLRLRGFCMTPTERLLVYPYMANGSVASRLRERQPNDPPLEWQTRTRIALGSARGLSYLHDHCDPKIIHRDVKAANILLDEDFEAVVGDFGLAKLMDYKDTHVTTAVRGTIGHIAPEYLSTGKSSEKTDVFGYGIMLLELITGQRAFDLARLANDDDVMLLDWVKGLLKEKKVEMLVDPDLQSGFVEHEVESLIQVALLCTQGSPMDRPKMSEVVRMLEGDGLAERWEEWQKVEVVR
# Procedure, shortened: as §1
# [10] = tested on: T2, LOC_OS04G41100-cb001
# T2 sequence (whole entry): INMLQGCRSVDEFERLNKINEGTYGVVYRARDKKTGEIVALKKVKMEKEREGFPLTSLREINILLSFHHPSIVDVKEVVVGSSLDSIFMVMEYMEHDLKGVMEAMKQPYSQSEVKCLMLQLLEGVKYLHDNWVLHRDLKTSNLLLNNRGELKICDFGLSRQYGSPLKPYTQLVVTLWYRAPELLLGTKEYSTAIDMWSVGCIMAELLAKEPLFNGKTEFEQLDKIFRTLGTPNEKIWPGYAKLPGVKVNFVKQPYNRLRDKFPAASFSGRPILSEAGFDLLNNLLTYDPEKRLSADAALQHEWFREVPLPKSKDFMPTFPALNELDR
# Procedure, shortened: as §1
# [11] = tested on: LOC_OS04G57630-cb004
# Procedure, shortened: as §1
# [12] = tested on: LOC_OS05G07850-cb002
# Procedure, shortened: as §1
# [13] = tested on: LOC_OS05G16824-cb004
# Procedure, shortened: as §1
# [14] = tested on: LOC_OS05G28520-cb001
# Procedure, shortened: as §1
# [15] = tested on: LOC_OS05G30820-cb001
# Procedure, shortened: as §1
# [16] = tested on: LOC_OS05G43570-cb004
# Procedure, shortened: as §1
# [17] = tested on: LOC_OS06G16330-cb003
# Chain of LOC_OS06G16330-cb003 (as listed by the source): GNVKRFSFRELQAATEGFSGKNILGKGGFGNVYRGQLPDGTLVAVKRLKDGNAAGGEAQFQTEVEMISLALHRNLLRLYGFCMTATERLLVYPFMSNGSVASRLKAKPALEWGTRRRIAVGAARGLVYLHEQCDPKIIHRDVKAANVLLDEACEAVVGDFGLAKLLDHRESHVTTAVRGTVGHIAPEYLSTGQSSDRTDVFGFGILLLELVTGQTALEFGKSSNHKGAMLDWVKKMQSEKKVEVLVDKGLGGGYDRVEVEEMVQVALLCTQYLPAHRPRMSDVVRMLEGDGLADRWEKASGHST
# Procedure, shortened: as §1
# [18] = tested on: T3, LOC_OS06G22820-cb001
# T3 sequence (whole entry): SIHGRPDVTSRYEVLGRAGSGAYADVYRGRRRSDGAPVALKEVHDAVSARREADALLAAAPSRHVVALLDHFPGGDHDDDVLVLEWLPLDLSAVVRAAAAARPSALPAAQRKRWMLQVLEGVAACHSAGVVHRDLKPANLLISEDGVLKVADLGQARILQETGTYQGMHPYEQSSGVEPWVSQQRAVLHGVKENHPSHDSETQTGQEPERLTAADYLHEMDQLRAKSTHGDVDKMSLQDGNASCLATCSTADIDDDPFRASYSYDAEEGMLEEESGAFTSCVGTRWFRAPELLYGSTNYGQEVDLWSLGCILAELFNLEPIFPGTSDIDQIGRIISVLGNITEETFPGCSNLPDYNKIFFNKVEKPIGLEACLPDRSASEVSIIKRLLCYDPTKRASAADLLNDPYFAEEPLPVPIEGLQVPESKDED
# Procedure, shortened: as §1
# [19] = tested on: LOC_OS07G06570-cb004
# Procedure, shortened: as §1
# [20] = tested on: LOC_OS07G07230-cb001
# Procedure, shortened: as §1
# 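Further: purified Escherichia coli-expressed rice kinase domain construct.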
SMILES,thermal shift delta Tm [1],thermal shift delta Tm [2],thermal shift delta Tm [3],thermal shift delta Tm [4],thermal shift delta Tm [5],thermal shift delta Tm [6],thermal shift delta Tm [7],thermal shift delta Tm [8],thermal shift delta Tm [9],thermal shift delta Tm [10],thermal shift delta Tm [11],thermal shift delta Tm [12],thermal shift delta Tm [13],thermal shift delta Tm [14],thermal shift delta Tm [15],thermal shift delta Tm [16],thermal shift delta Tm [17],thermal shift delta Tm [18],thermal shift delta Tm [19],thermal shift delta Tm [20]
COc1ccc(F)c(F)c1C(=O)c1cnc(NC2CCN(S(C)(=O)=O)CC2)nc1N,1.63 °C,-0.08 °C,0.26 °C,-0.05 °C,0.19 °C,0.18 °C,0.05 °C,0.62 °C,1.07 °C,0.79 °C,0.37 °C,3.17 °C,-1.46 °C,0.04 °C,0.47 °C,0.11 °C,1.56 °C,0.23 °C,0.61 °C,0.3 °C
"Cc1c(CN2CCN(C(=O)[C@H](C)O)CC2)sc2c(N3CCOCC3)nc(-c3cnc(N)nc3)nc12 [Apitolisib (GDC-0980, RG7422)]",0.62 °C,0.4 °C,0.32 °C,0.75 °C,0.18 °C,1.38 °C,0.78 °C,0.55 °C,1.12 °C,0.47 °C,0.67 °C,2.89 °C,1.9 °C,0.57 °C,0.58 °C,1.24 °C,0.88 °C,0.56 °C,0.61 °C,-0.1 °C
COc1cc(N2CCN(C)CC2)ccc1Nc1nccc(-c2cn(C)c3cnccc23)n1,2.73 °C,0.02 °C,0.3 °C,9.57 °C,0.05 °C,-0.05 °C,1.79 °C,4.35 °C,1.32 °C,0.51 °C,0.55 °C,11.8 °C,-3.65 °C,0.25 °C,0.38 °C,0.32 °C,5.31 °C,0.11 °C,1.53 °C,0.44 °C
O=S(=O)(c1cccc2c(I)cccc12)N1CCCNCC1,0.53 °C,-0.05 °C,0.42 °C,0.16 °C,0.1 °C,0.19 °C,0.19 °C,0.11 °C,2.17 °C,0.44 °C,-0.05 °C,0.78 °C,1.61 °C,0.14 °C,0.08 °C,0.32 °C,0.09 °C,0.37 °C,1.9 °C,0.16 °C
CC(C)(C)NC(=O)c1cncn1C1CCN(c2ccc(-c3nnc(C(F)(F)F)o3)cn2)CC1,0.9 °C,0.27 °C,0.48 °C,-0.08 °C,0.32 °C,0.7 °C,0.36 °C,-0.3 °C,1.43 °C,0.3 °C,-0.11 °C,0.05 °C,0.92 °C,-0.42 °C,0.02 °C,-0.06 °C,-0.23 °C,0.29 °C,1.08 °C,0.57 °C
Cc1cc(F)c(Nc2ncnc3cc(OCc4ccccc4)ccc23)cc1O,0.78 °C,0.36 °C,0.9 °C,0.2 °C,0.83 °C,1.28 °C,0.71 °C,1.12 °C,1.35 °C,-0.11 °C,-0.1 °C,1.29 °C,-1.22 °C,1.19 °C,0.76 °C,1.17 °C,-0.11 °C,1.28 °C,2.49 °C,0.37 °C
C[C@H](NC(=O)/C(C#N)=C/c1cccc(Br)n1)c1ccccc1,-0.81 °C,-0.57 °C,0.05 °C,-2.64 °C,-2.84 °C,0.09 °C,-1.35 °C,-1.1 °C,0.59 °C,-0.11 °C,-1.13 °C,-0.94 °C,-17.3 °C,-0.45 °C,0.31 °C,-0.67 °C,-1.56 °C,0.13 °C,0.17 °C,-0.47 °C
C[C@@H]1CN(CC(=O)Nc2ccc3c(c2)Cc2cccc(-c4cc(=O)cc(N5CCOCC5)o4)c2S3)C[C@H](C)O1,0.27 °C,-0.11 °C,0.02 °C,0.37 °C,-0.04 °C,0.03 °C,0.14 °C,0.37 °C,-0.13 °C,0.23 °C,-0.04 °C,0.16 °C,-0.46 °C,-0.13 °C,0.31 °C,0.21 °C,-0.2 °C,0.77 °C,1.02 °C,-0.36 °C
NC(=O)c1ccc2nc(-c3ccc(Oc4ccc(Cl)cc4)cc3)[nH]c2c1 [Chk2 Inhibitor II (BML-277)],-1.27 °C,-0.11 °C,0.47 °C,0.95 °C,0.3 °C,0.23 °C,0.22 °C,0.43 °C,0.19 °C,-0.49 °C,-0.02 °C,3.29 °C,2.79 °C,0.29 °C,-0.18 °C,0.06 °C,0.28 °C,0.74 °C,-0.16 °C,-0.75 °C
N#C/C(=C(/N)Sc1ccc(N)cc1)c1ccccc1C(F)(F)F,-0.09 °C,0.03 °C,0.54 °C,-0.46 °C,0.47 °C,-0.3 °C,-0.02 °C,0.28 °C,0.37 °C,0.78 °C,-0.02 °C,-0.43 °C,-2.13 °C,0.13 °C,0.55 °C,-0.02 °C,-0.1 °C,0.8 °C,0.09 °C,0.16 °C
CC[C@@H]1C(=O)N(C)c2cnc(Nc3ccc(C(=O)NC4CCN(C)CC4)cc3OC)nc2N1C1CCCC1,1.12 °C,0.21 °C,0.16 °C,2.23 °C,-0.16 °C,-0.26 °C,0.11 °C,0.67 °C,-0.31 °C,0.39 °C,-0.45 °C,0.42 °C,1.14 °C,0.12 °C,0.28 °C,0.24 °C,0.39 °C,0.4 °C,0.75 °C,0.09 °C
C=CC(=O)Nc1ccc(CN2C(=O)N(c3cc(OC)cc(OC)c3)Cc3cnc(Nc4ccc(N5CCN(C)CC5)cc4)nc32)cc1,1.47 °C,1.08 °C,0.74 °C,0.1 °C,0.49 °C,0.33 °C,0.75 °C,1.29 °C,2.8 °C,0.83 °C,7.31 °C,0.75 °C,1.16 °C,1.83 °C,0.78 °C,0.66 °C,2.37 °C,0.84 °C,2.63 °C,1.29 °C
C[S+]([O-])c1ccc(-c2nc(-c3ccc(F)cc3)c(-c3ccncc3)[nH]2)cc1 (stereo not given),1.21 °C,0.81 °C,1.08 °C,0.78 °C,0.58 °C,0.08 °C,0.32 °C,1.35 °C,1.26 °C,1.23 °C,0.89 °C,1.83 °C,-0.97 °C,1.26 °C,0.6 °C,1.12 °C,0.69 °C,0.87 °C,1.21 °C,0.43 °C

# Source: the supplement of paper PMC9694430
